KLF5 inhibitor: inhibitors of KLF5 expression. AID 1700. inhibition, % at 5 µM. DLD-1 KLF5 promoter-luciferase reporter, luminescence. 290,000 tested, 0.23% active;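 active = inhibition above a per-plate limit of that plate's mean compound inhibition plus 3 SD, cut at about 60% in these data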;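 note: 0% = DMSO wells and 100% = LY294002 at 200 µM; higher means less KLF5 promoter-driven luciferase light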
Jurkat NFkB inh: lowers PMA/ionomycin-induced NF-kB signal in Jurkat cells; 330,000 tested, 0.53% active; inhibition, % at 4 µM; PMA/ionomycin-induced NF-kB luciferase reporter, luminescence; in the data active = inhibition above about 50%
697 NFkB inh: lowers PMA/ionomycin-induced NF-kB signal in 697 B cells; 697 B-cell NF-kB luciferase reporter, 16 h; inhibition, % at 4 µM; 330,000 tested, 0.33% active; in the data active = inhibition above about 35%
aSyn UTR inh: 5' untranslated region of α-synuclein, MLPCN primary screen. 300,000 tested, 0.82% active. AID 1813. inhibition, % (tested at 7.5 µM). alpha-synuclein 5'UTR reporter, inhibitor activity; in the data active = inhibition above about 60%;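 note: H4 neuroglioblastoma cells stably carrying SNCA 5'UTR luciferase fusion; 0% = DMSO wells and 100% = positive control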
Mdm2 MdmX PPI: inhibitors of human Mdm2/MdmX interaction | O15151+Q00987 | SaOS-2 split-luciferase Mdm2/MdmX complementation, luminescence | inhibition, % at 8 µM | 330,000 tested, 3% active | AID 485346;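 active = inhibition of at least 50% at 8 µM in the primary screen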
Gli-Sufu antag: Gli-Sufu pathway antagonism | Sufu-KO-LIGHT fibroblasts, Gli luciferase reporter luminescence | AID 588413 | inhibition, % at 5 µM | 340,000 tested, 0.74% active;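 active = inhibition above about 55%, limit read from the data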;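 note: 0% = DMSO-treated cells and 100% = wells with medium but no cells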
Jurkat NFkB conf: lowers PMA/ionomycin-induced NF-kB signal in Jurkat cells; shares compounds with Jurkat NFkB inh; Jurkat NF-kB luciferase, 16 h; inhibition, % at 4 µM; 2,700 tested, 27% active;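 active = inhibition reaching about 45% at 4 µM in either replicate, limit read from the data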;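 note: plate controls were PMA/ionomycin stimulated DMSO wells for no effect and unstimulated DMSO wells for full effect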
697 NFkB conf: lowers PMA/ionomycin-induced NF-kB signal in 697 B cells. shares compounds with 697 NFkB inh. 697 B-cell NF-kB luciferase, 16 h. inhibition, % at 4 µM. 2,000 tested, 35% active; in the data active = inhibition mostly above about 28%, no sharp cut-off; inactive = mostly below about 22%
Mdm2 MdmX conf: confirmation of human Mdm2/MdmX interaction inhibitors. shares compounds with Mdm2 MdmX PPI. inhibition, % at 8 µM. Mdm2-MdmX binding, luminescent assay. 10,000 tested, 55% active. AID 489028; in the data active = inhibition above about 40%
FLuc counter: inhibits full-length luciferase, flagging false Mdm2/MdmX hits | inhibition, % at 8 µM | 6,200 tested, 77% active | SaOS-2 full-length luciferase counterscreen, luminescence | shares compounds with Mdm2 MdmX PPI;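 active = mean inhibition at 8 µM reaching about 37%, which flags the compound as non-specific, limit read from the data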;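 note: p53-null SaOS-2 cells with luciferase driven by a doxycycline-inducible promoter; compound on cells about two nights before reading with doxycycline added after day one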
Gli-Sufu confirm: confirmation of Gli-SUFU pathway antagonists | shares compounds with Gli-Sufu antag | Sufu-KO-LIGHT cells, Gli luciferase reporter, luminescence | inhibition, % at 5 µM | 2,500 tested, 40% active;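 active = mean inhibition at 5 µM reaching about 45%, limit read from the data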;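 note: plate controls were DMSO-treated cells for no effect and wells lacking cells for full effect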
SufuKO cytotox: cytotoxicity counter-screen for Gli-SUFU antagonists | shares compounds with Gli-Sufu antag | Sufu-KO-LIGHT cells cytotoxicity, ATP luminescence | cytotoxicity, % at 5 µM | 2,500 tested, 32% active | AID 651994;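 active = mean cytotoxicity at 5 µM above about 25%, limit read from the data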;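 note: cells exposed to compound overnight for roughly 16 to 18 hours; plate controls were DMSO wells with cells for no effect and medium without cells for full effect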
Wnt3a counter: Wnt3a reporter inhibition counter-screen; inhibition, % at 6.25 µM; shares compounds with Gli-Sufu antag; Wnt-LIGHT cells, Wnt3a-driven luciferase reporter, luminescence; 2,500 tested, 20% active; AID 651995;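 active = mean inhibition above about 25%, limit read from the data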
The depositor's hits bear a star. The list is not random: actives were taken first. Their share in the collection is about 4.1%.

Results for CN(CC(=O)Nc1ccccc1Cl)C(=O)CN1C(=O)C2CC=CCC2C1=O (stereo not given) ?
Jurkat NFkB inh: -5; 697 NFkB inh: -2; Mdm2 MdmX PPI: -25; Gli-Sufu antag: 55; Gli-Sufu confirm: 5; SufuKO cytotox: -1; Wnt3a counter: 10

How did CCN(CC)c1ccc(/C=N/Nc2nc(C)cc(=O)[nH]2)c(O)c1 do in these assays?
KLF5 inhibitor: -4; Jurkat NFkB inh: 59*; 697 NFkB inh: -22; aSyn UTR inh: 95*; Mdm2 MdmX PPI: 64*; Gli-Sufu antag: 91*; Jurkat NFkB conf: -4; Mdm2 MdmX conf: 80*; FLuc counter: 22; Gli-Sufu confirm: 85*; SufuKO cytotox: 41*; Wnt3a counter: 70*

What do the screens show for `COc1ccc2[nH]c3nc(SC(C)C)nnc3c2c1`?
KLF5 inhibitor: -181; Jurkat NFkB inh: -130; 697 NFkB inh: -328; aSyn UTR inh: inconclusive; Mdm2 MdmX PPI: -24; Gli-Sufu antag: -130; 697 NFkB conf: -343

How did CCOc1ccc(NS(=O)(=O)c2cccc(C(=O)N3CCN(C/C=C/c4ccccc4)CC3)c2)cc1 do in these assays?
Gli-Sufu antag: 54; Gli-Sufu confirm: 34; SufuKO cytotox: 13; Wnt3a counter: -52

Results for CCOC(=O)N1CCN(C(=O)C2CCC(=O)N(Cc3cccc(C(F)(F)F)c3)C2)CC1 (stereo not given) ?
KLF5 inhibitor: -64; Jurkat NFkB inh: 7; 697 NFkB inh: 8; aSyn UTR inh: -19; Mdm2 MdmX PPI: 8; Gli-Sufu antag: -4

How did COc1ccc(Cl)c2sc(N(CCN(C)C)C(=O)CCS(=O)(=O)c3ccc(C)cc3)nc12 do in these assays?
Jurkat NFkB inh: 13; 697 NFkB inh: 13; aSyn UTR inh: -2; Mdm2 MdmX PPI: 12; Gli-Sufu antag: 1

How did Cc1ccc(N2C(=O)c3ccccc3NC2c2ccccc2O)cc1 (stereo not given) do in these assays?
KLF5 inhibitor: -118; Jurkat NFkB inh: -123; 697 NFkB inh: -296; aSyn UTR inh: -39; Mdm2 MdmX PPI: -84; Gli-Sufu antag: -55; 697 NFkB conf: -103

What do the screens show for `N=c1ccn(CC(=O)c2ccc(-c3ccccc3)cc2)cc1`?
KLF5 inhibitor: -3; Jurkat NFkB inh: 58*; 697 NFkB inh: 10; aSyn UTR inh: 110*; Mdm2 MdmX PPI: 66*; Gli-Sufu antag: 82*; Jurkat NFkB conf: 46; Mdm2 MdmX conf: 69*; FLuc counter: 41*; Gli-Sufu confirm: 84*; SufuKO cytotox: 25; Wnt3a counter: 30*

Results for O=C(N/N=C/c1ccccc1Cl)c1[nH]c2ccc(Br)cc2c1-c1ccccc1 ?
KLF5 inhibitor: 13; Jurkat NFkB inh: 64*; 697 NFkB inh: -231; aSyn UTR inh: 71*; Mdm2 MdmX PPI: 89*; Gli-Sufu antag: 68*; Jurkat NFkB conf: 54*; Mdm2 MdmX conf: 75*; FLuc counter: 106*; Gli-Sufu confirm: 58*; SufuKO cytotox: 61*; Wnt3a counter: -17

How did Cc1cc(N2CCCCC2)nc(NCc2ccccc2)n1 do in these assays?
KLF5 inhibitor: 26; Jurkat NFkB inh: 68*; 697 NFkB inh: -19; aSyn UTR inh: -10; Mdm2 MdmX PPI: 65*; Gli-Sufu antag: 50; Jurkat NFkB conf: 17; Mdm2 MdmX conf: 45*; FLuc counter: 61*; Gli-Sufu confirm: 41; SufuKO cytotox: 14; Wnt3a counter: 10

Results for COc1ccc(C(C(=O)NC2CCCCC2)N(C(=O)CCl)c2ccc(OC)cc2)cc1 (stereo not given) ?
KLF5 inhibitor: -18; Jurkat NFkB inh: 93*; 697 NFkB inh: 98*; aSyn UTR inh: -18; Mdm2 MdmX PPI: 100*; Gli-Sufu antag: 84*; Jurkat NFkB conf: 32; 697 NFkB conf: 80*; Mdm2 MdmX conf: 100*; FLuc counter: 50*; Gli-Sufu confirm: 33; SufuKO cytotox: 19; Wnt3a counter: -40

What do the screens show for `CCC(O)C1CCN(C(=O)c2cc(COc3ccc4ncccc4c3)on2)CC1` (stereo not given)?
KLF5 inhibitor: 42; Jurkat NFkB inh: 56*; 697 NFkB inh: -6; aSyn UTR inh: 9; Mdm2 MdmX PPI: 15; Gli-Sufu antag: 73*; Jurkat NFkB conf: 67*; Gli-Sufu confirm: 65*; SufuKO cytotox: 20; Wnt3a counter: 40*

What do the screens show for `COc1ccc(C(C(=O)NC2CCCCC2)N(C(=O)CCl)c2ccc(C)cc2)cc1` (stereo not given)?
KLF5 inhibitor: -19; Jurkat NFkB inh: 95*; 697 NFkB inh: 95*; aSyn UTR inh: 24; Mdm2 MdmX PPI: 98*; Gli-Sufu antag: 86*; Jurkat NFkB conf: 39; 697 NFkB conf: -10; Mdm2 MdmX conf: 100*; FLuc counter: 54*; Gli-Sufu confirm: 33; SufuKO cytotox: 29*; Wnt3a counter: 15

What do the screens show for `O=c1c(-c2ccc(F)cc2)coc2cc(O)ccc12`?
KLF5 inhibitor: -162; Jurkat NFkB inh: -50; 697 NFkB inh: -267; aSyn UTR inh: -94; Mdm2 MdmX PPI: -47; Gli-Sufu antag: -80; 697 NFkB conf: -142

What do the screens show for `COc1cc(NC(c2ccccc2)c2ccccc2)cc(OC)c1OC`?
KLF5 inhibitor: 19; Jurkat NFkB inh: -13; 697 NFkB inh: 14; aSyn UTR inh: 15; Mdm2 MdmX PPI: 9; Gli-Sufu antag: 51; Gli-Sufu confirm: 23; SufuKO cytotox: 15; Wnt3a counter: 9

What do the screens show for `C(=N\Nc1ccccc1)/c1nc2ccccc2s1`?
KLF5 inhibitor: -149; Jurkat NFkB inh: -137; 697 NFkB inh: -313; aSyn UTR inh: -8; Mdm2 MdmX PPI: -164; Gli-Sufu antag: -93; 697 NFkB conf: -48

How did NC(=O)CC(NC(=O)c1ccc(Br)cc1)c1ccc(N2CCCCCC2)c([N+](=O)[O-])c1 (stereo not given) do in these assays?
KLF5 inhibitor: -15; Jurkat NFkB inh: 54*; 697 NFkB inh: 0; aSyn UTR inh: -36; Mdm2 MdmX PPI: 25; Gli-Sufu antag: 61*; Jurkat NFkB conf: 47; Gli-Sufu confirm: 32; SufuKO cytotox: 23; Wnt3a counter: -109
